Our source for the Potency, activity change, negative = inhibition and activity change, negative = cytotoxicity values is PubChem BioAssay (NCATS).

Inconclusive results are not listed. Unmarked numbers belong to inactive results. Activity calls are given as the source filed them. Calls come from the whole dose curve; as a rule, active = well fitted curve in the direction sought with a large enough effect; inconclusive = small, poorly fitted or top-dose-only effect, or another doubt; inactive = no such curve, though single readings can be large; an effect the other way counts as inactive or inconclusive.

One experiment concerns OV90. Kind of experiment: Primary qHTS to identify gynecologic anti-cancer compounds using libraries of approved drugs and bioactive compounds (AID 1345084). Note: nearly all actives have a fitted effect of over 55% in size. To be noted: Gynecologic cancer cell panel viability, ATPlite luminescence, 48 h; series mostly up to 57.5 µM. Summed up: (§1)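 In this quantitative HTS, cell killing is estimated from loss of ATP-dependent luciferase light. Cells see five compound concentrations over a 48 h exposure.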
In general terms: Quantitative high-throughput screening tests each substance at several concentrations.

A further experiment relates to Tov-21-G. The description is as above. To be noted: Gynecologic cancer cell panel viability, ATPlite luminescence, 48 h; series mostly up to 57.5 µM. The essentials: as §1
In general terms: In ATP-based viability assays light output follows the ATP content of the culture.

Experiment [1] in a line: qHTS assay to identify inhibitors of the type 1 interferon - major histocompatibility complex class I in skeletal muscle: Counter screen cell viability and HiBit confirmation (AID 1347412). For all read-outs here: nearly all actives have a fitted effect of over 60% in size. The following applies: iHSKM muscle cells + IFN-b, HiBiT or CellTiter-Glo, 24 h; for activity change, negative = inhibition: Viability, at 45.9 µM (top of the series). Summed up: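 Duplicate plates, pinned identically: one read for HiBiT-tagged endogenous HLA-B luminescence, the other for ATP-content viability via CellTiter Glo. Cells were genome-engineered human myoblasts given 4 ng/ml IFN-b; compounds 12-pt, 1:3 from 46 uM final; 24 hr exposure.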

Another experiment has as its system Tov112D. Nature of the experiment: Primary qHTS to identify gynecologic anti-cancer compounds using libraries of approved drugs and bioactive compounds (AID 1345084). Note: nearly all actives have a fitted effect of over 55% in size. To be noted: Gynecologic cancer cell panel viability, ATPlite luminescence, 48 h; series mostly up to 57.5 µM. Summed up:
as §1
% is set by controls: 0 for no effect and ±100 for the full control effect; potency is the fitted concentration of half-maximal effect.

In the case of `C=CC(=O)Nc1ccc2ncnc(Nc3cccc(Br)c3)c2c1`, the Potency entry in the experiment with OV90 is “inactive”. For the same molecule, in the experiment on Tov-21-G, the Potency is 10 µM (active). Also, in experiment [1], the activity change, negative = inhibition was -0.162%.
Consider `CC1(C(=O)Nc2ccc(F)nc2)CCCN1c1nc(Nc2cc(C3CC3)[nH]n2)c2cccn2n1` (configuration not stated), for which the Potency in the experiment with OV90 is 3.55 µM (active); in the experiment with Tov-21-G it was 14.1 µM (active). Moreover, in the experiment on Tov112D, the Potency result was “inactive”.
As for `Cc1[nH]c2ccccc2c1CCNCc1ccc(/C=C/C(=O)NO)cc1`, the Potency in the experiment on OV90 is 1 µM (active); in the experiment on Tov-21-G, 0.708 µM (active); with Tov112D it was 0.316 µM (active); in experiment [1] (HiBiT), 0.0625 µM (active). Also, the activity change, negative = inhibition in experiment [1] was -25.2%.
Regarding `O=C(NO)c1ccc(CC(=O)N(CCO)c2ccccc2)cc1`, the Potency result with OV90, in the experiment on Tov-21-G and in the experiment with Tov112D was “inactive” throughout.
Regarding `COc1ccc2nc3n[nH]c(C)c3c(NCCOCCO)c2c1`, the Potency entry in the experiment with OV90, in the experiment with Tov-21-G and with Tov112D was “inactive” throughout.
As for `C=CC(=O)N1CCCC(n2nc(-c3ccc(Oc4ccccc4)cc3)c3c(N)ncnc32)C1` (configuration not stated), the Potency entry with OV90 and with Tov112D was “inactive” throughout.
As to `Cc1ccc(NC(=O)N2CCN(c3nc(N)nc4sc(-c5cccnc5)nc34)CC2)cc1`, the Potency entry in the experiment with OV90, in the experiment with Tov-21-G and with Tov112D was “inactive” throughout.
Regarding `COc1cc(/C=C2\CCCN([C@@H](C)c3ccc(F)cc3)C2=O)ccc1-n1cnc(C)c1`, the Potency result with OV90, in the experiment on Tov-21-G and in the experiment on Tov112D was “inactive” each time.
`CC1(C)CC[C@]2(C(=O)O)CC[C@]3(C)C(=CCC4[C@@]5(C)C[C@@H](O)[C@H](O)C(CO)(CO)C5CC[C@]43C)C2[C@@H]1O` (some centres not stated): in the experiment with OV90, the Potency entry is “inactive”. For the same molecule, the Potency in the experiment on Tov112D was 7.94 µM (active).
In the case of `CCN1CCN(Cc2ccc(C(=O)Nc3ccc(C)c(Oc4ccc5c(c4)CC(=O)N5)c3)cc2C(F)(F)F)CC1`, the Potency result in the experiment with OV90, with Tov-21-G and in the experiment on Tov112D was “inactive” in each case.
As for `C=C1C(=O)OC[C@@H]1C/C=C(\C)CC1CC(C)C(=O)O1` (some centres not stated), the Potency entry in the experiment with OV90, in the experiment with Tov-21-G and in the experiment with Tov112D was “inactive” each time.
With `Cn1cc(-c2cnn3c(N)c(Br)c([C@@H]4CCCNC4)nc23)cn1`, the Potency result with OV90 and in the experiment on Tov112D was “inactive” in each case.
Regarding `CC(=O)O[C@H]1CC2C(COC(=O)CC(C)C)=CO[C@@H](OC(=O)CC(C)C)C2[C@]12CO2` (some centres not stated), the Potency result in the experiment on OV90, in the experiment on Tov-21-G and with Tov112D was “inactive” throughout.
`CN(C)CC1CCn2c(c(C3=C(c4cn(C)c5ccccc45)C(=O)NC3=O)c3ccccc32)C1` (configuration not stated): the Potency in the experiment with OV90 was 12.6 µM (active). In addition, the Potency entry in the experiment with Tov112D was “inactive”.
Turning to `CC(CCC1(O)OC2CC3C4CC=C5CC(O[C@@H]6O[C@H](CO)[C@@H](O[C@@H]7O[C@@H](C)[C@H](O)[C@@H](O)[C@H]7O)[C@H](O)[C@H]6O[C@@H]6O[C@@H](C)[C@H](O)[C@@H](O)[C@H]6O)CCC5(C)C4CCC3(C)C2C1C)CO[C@@H]1O[C@H](CO)[C@@H](O)[C@H](O)[C@H]1O` (some centres not stated), the activity change, negative = cytotoxicity in the experiment on OV90 is -6.71% [at 11.6 µM]; with Tov-21-G, -14.2% [at 11.6 µM]; with Tov112D, -1.44% [at 11.6 µM].
`N#Cc1cc(-c2ccnc(Nc3ccc(N4CCOCC4)cc3)n2)ccc1OC1CCOCC1`: the Potency entry in the experiment on OV90, in the experiment on Tov-21-G and in the experiment with Tov112D was “inactive” each time.
Consider `CN1CCN(S(=O)(=O)c2ccc(-c3cnc(N)c(C(=O)Nc4cccnc4)n3)cc2)CC1`, for which the Potency entry with OV90 and with Tov112D was “inactive” in each case.
In the case of `Cc1[nH]c(/C=C2\C(=O)Nc3cc(-c4ccccc4)ccc32)c(C)c1CCC(=O)O`, the Potency result with OV90 and in the experiment on Tov112D was “inactive” in each case.
In the case of `C=C1C(=O)O[C@@H]2/C=C(\CO)CC/C=C(/C=O)C[C@H](O)[C@@H]12`, the Potency result in the experiment on OV90 and in the experiment with Tov112D was “inactive” each time. Also, the Potency in the experiment on Tov-21-G is 28.2 µM (active).
For the molecule `Cc1cc(N2CCOCC2)ccc1Nc1nc(NC2CCCCC2)c2[nH]cnc2n1`, the Potency entry in the experiment with OV90, in the experiment with Tov-21-G and in the experiment on Tov112D was “inactive” in each case.
`CC[C@@H](C)[C@@H]1OC2(C=C[C@H]1C)C[C@@H]1C[C@H](C/C=C(\C)[C@H](O[C@H]3C[C@H](OC)[C@H](O[C@H]4C[C@H](OC)[C@H](NC(C)=O)[C@H](C)O4)[C@H](C)O3)[C@H](C)/C=C/C=C3\CO[C@H]4[C@H](O)C(C)=C[C@@H](C(=O)O1)[C@@]34O)O2` (some centres not stated): the Potency result with OV90, with Tov-21-G and in the experiment on Tov112D was “inactive” throughout.
Regarding `CC(NC(=O)Cc1cc(F)cc(F)c1)C(=O)NC1C(=O)N(C)c2ccccc2-c2ccccc21` (configuration not stated), the Potency result with OV90, in the experiment with Tov-21-G and in the experiment with Tov112D was “inactive” throughout.
